This is a sample that favours compounds with a hit; in the whole collection about 3.5% have one here.
TMEM16A act – TMEM16A chloride channel activators or potentiators, primary screen, cell-based, HTS; AID 623877, 2012; HEK293 TMEM16A/YFP-H148Q/I152L, iodide quench fluorescence; hits give low values; Anoctamin-1 (Mus musculus), Q8BHY3; B-score at 10 µM; actives 0.3% (n = 340,000);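 active = fluorescence-ratio B-score plate-corrected deviation score at least 3 library SD below zero, with starting fluorescence score within 5 deviations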;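 also: channel opened by trigger with iodide after compound preincubation; score built on the fluorescence ratio of max minus min over baseline; more negative score means more quench and so TMEM16A activation or potentiation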
Target sequence (Q8BHY3 whole entry, looked up): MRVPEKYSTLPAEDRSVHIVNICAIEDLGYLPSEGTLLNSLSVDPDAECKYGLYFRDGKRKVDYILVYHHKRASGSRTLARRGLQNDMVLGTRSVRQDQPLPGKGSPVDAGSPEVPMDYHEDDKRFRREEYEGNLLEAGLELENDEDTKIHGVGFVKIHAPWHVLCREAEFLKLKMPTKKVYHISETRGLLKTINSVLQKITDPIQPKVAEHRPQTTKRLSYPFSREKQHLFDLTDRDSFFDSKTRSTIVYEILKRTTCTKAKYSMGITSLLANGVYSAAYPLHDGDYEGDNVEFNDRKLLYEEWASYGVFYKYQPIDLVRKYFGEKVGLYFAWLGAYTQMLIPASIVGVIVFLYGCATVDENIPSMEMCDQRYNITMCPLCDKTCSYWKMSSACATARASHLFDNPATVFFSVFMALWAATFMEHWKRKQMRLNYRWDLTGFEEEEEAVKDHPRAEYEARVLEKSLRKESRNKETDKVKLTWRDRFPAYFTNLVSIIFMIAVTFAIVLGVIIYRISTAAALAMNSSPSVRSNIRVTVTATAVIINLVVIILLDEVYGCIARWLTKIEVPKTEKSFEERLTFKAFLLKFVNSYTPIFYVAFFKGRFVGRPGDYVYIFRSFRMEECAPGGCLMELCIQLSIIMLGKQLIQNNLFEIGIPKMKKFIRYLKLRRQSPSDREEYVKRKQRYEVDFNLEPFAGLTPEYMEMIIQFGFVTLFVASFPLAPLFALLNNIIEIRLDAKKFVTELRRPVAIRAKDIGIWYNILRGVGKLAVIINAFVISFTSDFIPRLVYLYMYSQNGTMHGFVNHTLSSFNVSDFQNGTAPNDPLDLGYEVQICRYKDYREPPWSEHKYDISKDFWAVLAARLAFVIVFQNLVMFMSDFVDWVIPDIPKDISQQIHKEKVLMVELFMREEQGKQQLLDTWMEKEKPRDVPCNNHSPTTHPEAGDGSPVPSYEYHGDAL
Kir21 inh – inhibitors of mouse Kir2.1 inward-rectifier potassium channel; AID 1672, 2009; Inward rectifier potassium channel 2 (Mus musculus), P35561; actives 0.85% (n = 310,000); HEK293-Kir2.1, FluxOR thallium flux fluorescence; hits give low values; B-score at 10 µM;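 active = fluorescence ratio B-score at or below minus 3 SD of library scores, with starting-brightness B-score within 2 SD, cut at about -4.2 in these data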;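 also: channel flux triggered by added potassium and thallium sulfate stimulus; B-score of peak minus minimum fluorescence over baseline after thallium stimulus; more negative B-score means stronger Kir2.1 block with less thallium influx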
KCNK3 block – human KCNK3 channel inhibitors, primary screen, CHO cells, FluxOR thallium flux, B-score. B-score at 10 µM. FluxOR fluorescence; hits give low values. Potassium channel subfamily K member 3 (Homo sapiens), O14649. actives 0.84% (n = 340,000);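 active = B-score under library mean minus 4 SD, starting fluorescence ratio at most library mean plus 5 SD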;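 also: more negative B-score means stronger inhibition of thallium flux through KCNK3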
KCNK9 block – KCNK9 potassium channel inhibitors, primary screen, HEK293 cells, thallium flux | FluxOR thallium flux fluorescence; hits give low values | Potassium channel subfamily K member 9 (Homo sapiens), Q9NPC2 | B-score at 10 µM | actives 1.2% (n = 310,000);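 active = ratio B-score over 3 SD below the library mean, with starting fluorescence within 5 SD of its mean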;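 also: negative B-score means less thallium flux so channel inhibition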
TMEM16A inh – TMEM16A chloride channel inhibitors, primary screen, cell-based, HTS; Anoctamin-1 (Mus musculus), Q8BHY3; HEK293 TMEM16A/YFP iodide influx fluorescence, ionomycin; normalized B-score (activity score, 25-100; higher = stronger inhibition) at 10 µM; actives 1.2% (n = 310,000);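 active = ratio plate-corrected score three or more library SD toward inhibition, starting fluorescence score within five deviations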;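 also: score derived from kinetic fluorescence span divided by baseline fluorescence per well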
* = called active by the depositor; i = inactive; / = no result shown.

SMILES	TMEM16A act	Kir21 inh	KCNK3 block	KCNK9 block	TMEM16A inh
O=C1NC(=O)C2C1C1(Cl)C(Cl)=C(Cl)C2(Cl)C1(Cl)Cl (configuration not stated)	i	/	i	/	/
Oc1ccc(C2NCc3ccccc3-n3cccc32)cc1Cl (configuration not stated)	i	-8.9*	i	i	i
COc1ccc(NC2=NCC(C)S2)cc1 (configuration not stated)	i	0.07	i	i	i
NNCc1ccccc1	i	/	i	/	/
CC(=O)c1c(C)n(Cc2ccccc2Cl)c2ccc(O)cc12	i	0.78	i	i	i
CCCC/C(=N\O)c1c[nH]c2ccccc12	i	-0.62	i	-7.5*	i
COC(=O)C1C2c3ccccc3C(c3ccccc32)C1C(=O)OC (configuration not stated)	-8.8*	1.3	i	i	i
C/C(CC(c1ccccc1)c1c(O)c2ccccc2oc1=O)=N\Nc1ccc([N+](=O)[O-])cc1[N+](=O)[O-] (configuration not stated)	i	-0.69	i	i	25*
Cc1ccc(-c2cc(-c3ccccc3)cc(-c3ccccc3)[n+]2-c2ccc(C(=O)O)cc2)cc1	i	1.1	i	i	i
COC(=O)C1=C(C(=O)OC)SC2(S1)C(C(=O)OC)=C(C(=O)OC)Sc1c2ssc1=O	i	/	i	/	/
COc1ccc(NC(c2ccccc2)P(=O)(Oc2ccccc2)Oc2ccccc2)cc1 (configuration not stated)	i	-0.96	i	-6.6*	i
CCOc1cc(CNCCc2c[nH]c3ccccc23)cc(Cl)c1OC	i	-5.6*	i	i	i
CS(=O)(=O)N1Cc2ccccc2-n2nncc2C1	/	/	i	/	/
CNc1cc(Cl)c2nonc2c1[N+](=O)[O-]	i	-6.6*	i	i	/
O=C1NC(=S)NC(=O)C1Cc1ccccc1O	i	/	i	/	/
Oc1ccc(Cl)cc1	i	/	i	/	/
C=Cc1cc(OC)c2c(c1)c(=O)oc1c2cc(OC)c2c(O)ccc(C3OC(C)C(O)C(C)(O)C3O)c21 (configuration not stated)	i	/	i	/	/
COc1ccc(C(=O)O/N=C(/C(N)=O)P(=O)(OC(C)C)OC(C)C)cc1	i	-4.6*	i	i	i
CC(=O)OC1CCC2(C)C(CCC3C4CC(N5CC5)C(C(C)=O)C4(C)CC(=O)C32)C1 (configuration not stated)	i	/	i	/	/
CC1Oc2cc3c(-c4c(O)cc(O)c5c(O)c6c(cc45)OC(C)C(C)C6=O)c(O)cc(O)c3c(O)c2C(=O)C1C (configuration not stated)	-9.1*	0.2	i	i	i
CC1=CC(C)CC(C)OC(=O)CC(c2ccc(O)cc2)NC(=O)C(Cc2c(Br)[nH]c3ccccc23)N(C)C(=O)C(C)NC(=O)C(C)C1 (configuration not stated)	i	/	i	/	/
CC1(O)CCC2C3CCC4=CC(=O)CCC4(C)C34OC4CC21C (configuration not stated)	i	/	i	/	/
CCOc1cc(C=C2C(=O)NC(=O)NC2=O)ccc1OS(=O)(=O)c1ccccc1	i	-5.5*	i	i	i
C#CC1(O)CCC2C3CCC4=C/C(=N/OCC(=O)NCC(=O)NC(C(=O)O)C(C)C)CC[C@]4(C)C3CC[C@@]21C (some centres not stated)	i	-1.2	i	i	i
COc1cccc(OP(=O)(Nc2ccccc2)Oc2cccc(OC)c2)c1	i	-1.2	-9.1*	i	i
SMILES	TMEM16A act	Kir21 inh	KCNK3 block	KCNK9 block	TMEM16A inh
[O-]c1ccccc1-[n+]1c(-c2ccccc2)cc(-c2ccccc2)cc1-c1ccccc1	i	-9.7*	i	-7.4*	100*
CCCOC(=O)c1ccc(-[n+]2c(-c3ccccc3)cc(-c3ccccc3)cc2-c2ccccc2)cc1	-5.7*	-11*	i	-7.7*	100*
COC(=O)C1CN(C#N)N(c2ccc(Cl)cc2)C12c1ccccc1-c1ccccc12 (configuration not stated)	i	1.5	i	-8.9*	i
COC(=O)C1=C(c2ccc(-c3ccccc3)c(F)c2)C[C@@H]2CC[C@H]1N2C(=O)NCC1CC1	i	/	i	/	/
CC1(C)C(C(=O)N2CCN(c3ccc(Cl)cc3)CC2)C1(C)C	i	1.3	i	i	i
COc1ccc2c(c1)C(NC(C)=O)CCc1cc(OC)c(OC)c(OC)c1-2 (configuration not stated)	i	/	i	/	/
CCC(C)/C=C(C)/C=C/C1=CC2=C(Cl)C(=O)C(C)(OC(C)=O)C(=O)C2=CO1 (configuration not stated)	i	0.64	i	i	100*
Cc1ccc(N2C(=O)NC(=O)/C(=C\c3ccoc3)C2=O)cc1	-4.6*	-2.2	i	i	i
CC(C)c1ccccc1OCC(=O)N1CCCN(C)CC1	i	-1.7	i	i	i
CC(=O)Nc1ccccc1C(=O)OCc1ccc(C(=O)c2ccccc2)cc1	i	-0.67	i	i	i
CC(C)NC(=O)Cn1cc(C(=O)c2ccccc2F)c2ccccc21	-5.3*	-0.68	i	i	i
COc1cc2c(cc1OC)C1[C@H]3C(=CC[C@H]1OC2O)CCN3C (some centres not stated)	i	/	i	/	/
Cn1cc(/C=C2\C(=O)NC(=O)N(c3ccccc3)C2=O)c2ccccc21	i	0.01	i	-8*	i
Cc1ccc2c(C)c3ccc4ccccc4c3c[n+]2c1	i	/	i	/	/
CC(NS(=O)(=O)OCC(Cl)(Cl)Cl)c1ccccc1 (configuration not stated)	i	-5.7*	i	i	i
CCOC(=O)COc1ccc2c(c1)c(C(C)=O)c(C)n2Cc1ccccc1	-5.5*	-1.7	i	i	i
CCN(C=C1CC2C3CC=C4CC(O)CCC4(C)C3CCC2(C)C1=O)CC (configuration not stated)	i	/	i	/	/
O=C(O)Cn1cc(/C=C2\C(=O)NC(=O)N(c3ccc(Cl)cc3)C2=O)c2ccccc21	i	-0.83	i	i	i
CN(C)CC(C(=O)Cc1ccccc1)c1ccccc1 (configuration not stated)	i	/	i	/	/
CC(=O)O[C@H]1C[C@@H]2OC3C=C(C)CCC3(C)[C@@]1(C)[C@@]21CO1 (some centres not stated)	i	/	i	/	/
COc1ccc(NP(=O)(Oc2cccc(C)c2)Oc2cccc(C)c2)cc1OC	i	1	i	i	i
O=C(c1cccs1)c1cn(Cc2ccccc2Cl)c2ccccc12	i	-0.29	i	i	i
COc1cccc(CCNCc2ccc(SC)cc2)c1	i	-7.5*	i	i	i
CC(Cc1ccccc1)NCc1ccccc1O (configuration not stated)	i	-5.5*	i	i	i
Cc1cc(N2CCCC2)ccc1C=C(C#N)C#N	i	0.38	i	-6.7*	i
CC1CC2(C)C(=CC1=O)CCC1C3CCC(C)(O)C3(C)CC3OC312 (configuration not stated)	i	/	i	/	/
